PubChem BioAssay AID602429 (Sanford-Burnham Center for Chemical Genomics, 2012)
Screen size: about 360,000 compounds; about 1,200 (0.33%) were called active. Cut-off read from the data, not from the text of the source: active = inhibition above about 37%; inactive = the rest. The sample as a whole holds a higher share of actives than the screen did.

Target: Small ubiquitin-related modifier 1 (Homo sapiens) (UniProt P63165)
Test: SUMO1 binding to interaction partners, disruption – biochemical, uHTS, primary screen (AID 602429)
Conditions: SUMO1 binding to a labelled peptide, TR-FRET, 1 h; at 20 µM; active compounds read high

Chain of Small ubiquitin-related modifier 1 (Homo sapiens) (P63165 whole entry, looked up): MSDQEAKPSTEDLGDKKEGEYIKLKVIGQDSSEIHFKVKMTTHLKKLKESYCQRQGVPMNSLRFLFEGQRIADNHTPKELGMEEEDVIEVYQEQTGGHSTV

SMILES	inhibition
O=C(Nc1cccnc1)c1ccc(Cl)cc1[N+](=O)[O-]	-24.2% (inactive)
CC1(C)CC(=O)C(C=NCc2cccnc2)=C(O)C1	-0.212% (inactive)
O=C(Nc1ccccc1C(=O)NCCCn1ccnc1)c1ccc(Cl)cc1Cl	-2.3% (inactive)
COc1ccc2c(-c3ccccc3)cc(SCC(=O)N(C)C3CCS(=O)(=O)C3)nc2c1 (stereo not given)	0.193% (inactive)
Nc1ccc2nc3c(=O)[nH]c(=S)[nH]c3nc2c1	92.6% (active)
S=c1[nH]nc(-c2cccs2)n1/N=C/c1cn(-c2ccccc2)nc1-c1ccc(Cl)cc1	41.9% (active)
O=C(Nc1cc2c3c(c1)C1CCCC1CN3CC1CCCC21)c1ccc([N+](=O)[O-])cc1 (stereo not given)	-12.8% (inactive)
COc1ccccc1NC(=O)c1cc(Cl)nnc1Cl	-6.09% (inactive)
O=C(c1ccc2c(c1)OCCO2)C1CCN(S(=O)(=O)c2cccc(F)c2)CC1	-0.625% (inactive)
COc1ccc2c(C)c(CCC(=O)NC3CC3)c(=O)oc2c1C	1.06% (inactive)
O=C(NCc1ccco1)C(=O)c1cn(CC(=O)N2CCCCCC2)c2ccccc12	-6.74% (inactive)
COc1ccc(-c2oc3ncn(Cc4ccco4)c(=N)c3c2-c2ccc(OC)cc2)cc1	-9.5% (inactive)
CN(Cc1ccco1)S(=O)(=O)c1nnc(NC(=O)c2ccccc2)s1	6.06% (inactive)
CN(C(=O)COC(=O)c1cc(-c2ccco2)nc2ccccc12)C1CCS(=O)(=O)C1 (stereo not given)	105% (active)
O=C(Nc1cccnc1)c1cc2cc(Br)ccc2oc1=O	79% (active)
O=C(COc1coc(CN2CCN(c3ccccc3)CC2)cc1=O)Nc1ccccc1F	0.279% (inactive)
CC(=O)NN=C(C)c1ccc(NC(=O)C2CC2)cc1	-0.643% (inactive)
COc1ccc(OCCCC(=O)Nc2nnc(C3CCCO3)s2)cc1 (stereo not given)	0.167% (inactive)
C=CCNC(=S)NNc1ncnc2sc3c(c12)CC(C)(C)OC3	-4.03% (inactive)
CCN1C(=NCCc2cccnc2)N[C@@H](c2ccccc2)[C@H](C(=O)OC)[C@H]1C	-3.87% (inactive)

SMILES	inhibition
CCCCCc1nnc(NC(=O)c2ccc(=O)n(C)n2)s1	-5.45% (inactive)
O=C(COc1ccc([N+](=O)[O-])cc1Cl)Nc1ccc2[nH]c(=O)[nH]c2c1	-14.3% (inactive)
CC1CCCC(NC(=O)CSc2nccn2C)C1C (stereo not given)	-1.19% (inactive)
COc1cc(C2C3C(=O)N(c4ccccc4)C(=O)C3ON2c2ccccc2)ccc1O (stereo not given)	5.72% (inactive)
O=C(NNC(=O)c1ccc(-c2ccccc2)cc1)Nc1ccccc1	2.2% (inactive)
Cn1c(=O)c2cc(S(=O)(=O)NCCC(=O)Nc3ccc(F)cc3F)ccc2n(C)c1=O	-1.62% (inactive)
CCOc1ccc(NC(=O)c2ccc(NC(=O)CN3C(=O)C(=O)N(CC(C)C)C3=O)cc2)cc1	6.4% (inactive)
O=[N+]([O-])c1cc(Cl)cc(/C=N/NC(=S)Nc2cc(S(=O)(=O)N3CCOCC3)ccc2Cl)c1O	36.3% (active)
CCC(=O)c1ccc(OCC(O)CN2CCN(c3cccc(C(F)(F)F)c3)CC2)cc1 (stereo not given)	-0.535% (inactive)
Oc1c(Cl)cc(Cl)c(Cl)c1Cc1c(O)c(Cl)cc(Cl)c1Cl	68.6% (active)
COc1ccc(CC(=O)Nc2ccc(-c3nnc(-c4ccc(C)cc4)o3)cc2)cc1	52% (active)
Cc1cc(S(=O)(=O)c2cc3ccc(O)c(C)c3oc2=O)ccc1F	-12.4% (inactive)
COc1ccccc1CNS(=O)(=O)c1cc(C(=O)NCc2ccccn2)c(Cl)cc1Cl	-1.08% (inactive)
C=C(Br)CN1CCN(CC(=C)Br)CC1	1.02% (inactive)
COc1nc(Oc2ccc(=O)n(C)n2)nc(N(C)C)n1	-2.1% (inactive)
CCOc1ccc(-n2c(SCC(=O)Nc3cc(C(=O)O)ccc3Cl)nc3ccccc3c2=O)cc1	19.1% (inactive)
CCOc1cc(-c2conc2N)cc(OCC)c1OCC	1.02% (inactive)
CC(=O)c1nn(-c2ccccc2)c(=Nc2ccccc2)cc1C	-14.6% (inactive)
Oc1ccc(N=Cc2sc3ccccc3c2Cl)cc1	43.8% (active)
COc1ccc(NC(=O)CSc2nnnn2-c2cccc(OC)c2)cc1	-3.25% (inactive)

SMILES	inhibition
Cc1cc2cc3n(c2nn1)N=C(Cl)CC3	-9.97% (inactive)
Cc1noc(C)c1-c1nc(CSc2ccc(Cl)cc2)no1	1.71% (inactive)
CCOC(=O)C1=C(C)NC(C)=C(C(=O)OCC)C1C1=COCCO1	-7.71% (inactive)
COc1ccc(NC(=O)Cn2c(-c3ccc(OC)cc3)cn(-c3ccc(C)cc3)c2=O)cc1	5.25% (inactive)
Cc1ccc(C(=O)O)cc1-c1ccc(/C=C2\SC(=O)N(CC(=O)Nc3ccc4c(c3)OCO4)C2=O)o1	106% (active)
O=C(O)CC(CC(=O)N1CCOCC1)c1ccccc1 (stereo not given)	4.09% (inactive)
C/C(CC(=O)NC(C)c1ccccc1)=N\NC(N)=S (stereo not given)	-2.76% (inactive)
COc1cc(C(=O)OCC(=O)NC23CC4CC(CC(C4)C2)C3)cc(OC)c1OC	5.78% (inactive)
Cn1ccc(=Nc2ccc(NC(=O)c3ccc(N=c4ccn(C)c5ccc([N+](=O)[O-])cc45)cc3)cc2)cc1	78.6% (active)
CSc1cc(C)n(-c2ccccc2C)c(=S)c1C(C)=O	-3.72% (inactive)
O=c1ccc2c(-c3ccccc3S(=O)(=O)O)c3ccc(O)c(O)c3oc-2c1O	48.2% (active)
O=C(O)c1ccc(S(=O)(=O)c2ccccc2)s1	2.5% (inactive)
COc1ccccc1NC(=O)C1=C(C)Nc2nnnn2C1c1cccc(Br)c1 (stereo not given)	43.5% (active)
COC(=O)c1sccc1NN1C(=O)c2ccccc2C1=O	-2.44% (inactive)
COc1ccc(Cl)cc1NC(=O)COC(=O)c1ccc(Br)o1	3.41% (inactive)
CCN1CCCC1CNC(=O)c1ccc2c(c1)NC(=O)/C(=C\c1ccccc1F)S2 (stereo not given)	-60.4% (inactive)
Nc1c(Cl)cc(S(N)(=O)=O)cc1S(N)(=O)=O	-2.85% (inactive)
O=C(NC1CCCCC1)c1ccc(CNc2c(N3CCOCC3)c(=O)c2=O)cc1	-0.641% (inactive)
COc1ccc(-n2c(SCC(=O)NCc3cccs3)nnc2-c2ccoc2C)cc1	-0.51% (inactive)
COc1ccc(-c2csc(C(O)c3cccc(Cl)c3)n2)cn1 (stereo not given)	-2.47% (inactive)
